# Inconclusive results are not listed. Unmarked numbers belong to inactive results. The source made the active and inactive calls. Calls come from the whole dose curve; as a rule, active = well fitted inhibition curve with a large enough effect; inconclusive = small, poorly fitted or top-dose-only effect; inactive = flat fitted curve, though single readings scatter.
# Assays:
# HaCat [1] = assay: Cytotoxic Profiling of Annotated Libraries Using Quantitative High-Throughput Screening (AID 1296008); details: Five cell lines viability, CellTiter-Glo ATP luminescence, 48-72 h; max response: active compounds read low; note: potency is the fitted concentration of half-maximal effect; for max response: % is set by controls: 0 for no effect and ±100 for the full control effect
# Outline: (§1)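 Cells exposed to compounds for 48 or 72 hr at 37 degrees Celsius. Viability read as ATP-coupled luminescence with CellTiter-Glo after 10 min at room temperature.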
# KB-3-1 = assay: as above; details: Five cell lines viability, CellTiter-Glo ATP luminescence, 48-72 h; max response: active compounds read low
# Outline: as §1
# HACAT [2] = assay: qHTS assay to identify novel small-molecules to repurpose for Merkel cell carcinoma treatment (AID 1296009); details: MCC and control cell lines, CellTiter-Glo viability, 72 h; at 44.8 µM (top of the series) unless noted
# Outline: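 Cells were treated for 72 hr at 37 degree celsius with compounds in 8- or 11-point dose response. Viability was read by CellTiter-Glo luminescence, normalized to no-cell (cytotoxicity) and DMSO controls.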
# NIH3T3 = assay: Cytotoxic Profiling of Annotated Libraries Using Quantitative High-Throughput Screening (AID 1296008); details: Five cell lines viability, CellTiter-Glo ATP luminescence, 48-72 h; max response: active compounds read low; note: potency is the fitted concentration of half-maximal effect; for max response: % is set by controls: 0 for no effect and ±100 for the full control effect
# Outline: as §1
# Note: nearly all actives have a fitted effect of over 60% in size.
structure (smiles),measurement,setting,value
C=C1CC[C@@H]2[C@](C)(CO)[C@H](O)CC[C@@]2(C)[C@@H]1C/C=C1/C(=O)OCC1OC(=O)/C(=C/CO)C(O)C[C@@H]1C(=C)CC[C@@H]2[C@](C)(CO)[C@H](O)CC[C@]21C (stereo not given in full),outcome,HaCat [1],inactive
same,outcome,KB-3-1,inactive
same,outcome,HACAT [2],inactive [at 17.4 µM]
C=C1[C@H]2CC[C@H](C(=O)O)[C@@]23CC[C@H](C3)C1(C)C,max response,HaCat [1],-74.2%
same,outcome,KB-3-1,inactive
same,outcome,NIH3T3,inactive
C/C=C(\C)C(=O)O[C@@H]1[C@@H](C)[C@]2(O)[C@@H]3C=C(C)C(=O)[C@H]3CC(CO)=C[C@H]2C2C(C)(C)[C@@]21OC(=O)C(C)CC (stereo not given in full),outcome,HaCat [1],inactive
same,max response,KB-3-1,0.342%
same,max response,NIH3T3,4.54%
same,outcome,HACAT [2],inactive [at 17.4 µM]
COc1cc(N2CCOCC2)ccc1NC(=O)c1csc(-c2cccnc2)n1,max response,HaCat [1],-49.6%
same,max response,KB-3-1,1.64%
same,Potency,NIH3T3,10.3 µM (active)
CC1(C)CC[C@]2(C(=O)O[C@@H]3O[C@H](CO)[C@@H](O)[C@H](O)[C@H]3O)CC[C@]3(C)C(=CCC4[C@@]5(C)CC[C@H](O[C@@H]6O[C@H](C(=O)O)[C@H](O)[C@H](O)[C@H]6O)C(C)(C)C5CC[C@]43C)[C@@H]2C1 (stereo not given in full),outcome,HaCat [1],inactive
same,outcome,KB-3-1,inactive
same,max response,NIH3T3,-2.05%
same,outcome,HACAT [2],inactive [at 17.4 µM]
COc1cc(C#N)ccc1S(=O)(=O)Nc1ccc2c(c1)cc(C)c(=O)n2C,max response,HaCat [1],-9.16%
same,max response,KB-3-1,-22.2%
same,max response,NIH3T3,-0.625%
Cc1cc(C(=O)Nc2cc(Oc3ccc4nc(NC(=O)C5CC5)cn4n3)ccc2C)n(C)n1,Potency,HaCat [1],18.4 µM (active)
same,Potency,NIH3T3,5.17 µM (active)
C=C(C(=O)O[C@H]1C/C(C)=C/CC/C(CO)=C/[C@H]2OC(=O)C(=C)[C@H]12)C(O)CO (stereo not given in full),outcome,HaCat [1],inactive
same,max response,KB-3-1,-10.8%
same,outcome,HACAT [2],inactive
CC[C@H]1OC(=O)[C@H](C)[C@@H](O[C@H]2C[C@@](C)(OC)[C@@H](O)[C@H](C)O2)[C@H](C)[C@@H](O[C@H]2O[C@H](C)C[C@H](N(C)C)[C@H]2O)[C@](C)(O)C[C@@H](C)C(=O)[C@H](C)[C@@H](O)[C@]1(C)O,outcome,HaCat [1],inactive
same,max response,KB-3-1,8.4%
same,outcome,HACAT [2],inactive [at 17.4 µM]
C=C1CC[C@@H](O)[C@]2(C)C[C@H]3OC(=O)C(=C)[C@H]3CC12 (stereo not given in full),outcome,HaCat [1],inactive
same,max response,KB-3-1,1.13%
same,outcome,HACAT [2],inactive
Cc1ccc(C)c(NS(=O)(=O)c2cc(C(=O)Nc3ccccc3-c3ccccc3)ccc2C)c1,max response,HaCat [1],-22.2%
same,max response,NIH3T3,-13.7%
CS/C=C/C(=O)O[C@@H]1CCC2=CC(=O)C(=C(C)C)C[C@]2(C)[C@H]1C,max response,HaCat [1],-6.05%
same,max response,NIH3T3,-13.9%
Cc1cnc(-c2ccccc2C(C)C)nc1NCc1ccc(-n2ccnn2)cc1,max response,HaCat [1],-29.3%
same,max response,NIH3T3,-17%
CCOC(=O)N1CCC(CN(Cc2ccc(Cl)cc2)Cc2ccc([N+](=O)[O-])s2)C1 (stereo not given),max response,HaCat [1],-2.73%
same,max response,NIH3T3,-3.24%
CC12CCC(OC3OC(CO)C(O)C(O)C3OC3OC(CO)C(O)C(O)C3O)CC1CCC1C2CCC2(C)/C(=C3/COC(=O)C3)CCC12O (stereo not given),max response,HaCat [1],-19.3%
same,max response,NIH3T3,-1.69%
CC(=O)O[C@H]1CC2C(COC(=O)CC(C)C)=CO[C@@H](OC(=O)CC(C)C)C2[C@]12CO2 (stereo not given in full),max response,HaCat [1],-12.1%
same,outcome,NIH3T3,inactive
O=C(Nc1ccc(-n2nc(C(F)(F)F)cc2C(F)(F)F)cc1)c1ccncc1F,max response,HaCat [1],3.3%
same,max response,NIH3T3,2.03%
COc1ccc(-c2csc(NC(=O)[C@H]3CCCCN3S(=O)(=O)c3ccc(C)cc3)n2)cc1,outcome,HaCat [1],inactive
same,max response,KB-3-1,-25.1%
same,outcome,HACAT [2],inactive
OC(CC1c2ccccc2-c2cncn21)C1CCCCC1 (stereo not given),max response,HaCat [1],-2.64%
same,max response,NIH3T3,-17.5%
O=C(C1CCCCC1)N(CCN1CCN(c2ccccc2O)CC1)c1ccccn1,outcome,HaCat [1],inactive
same,max response,KB-3-1,-15.9%
same,outcome,HACAT [2],inactive
O=c1nc(-c2ccccn2)sc2ccccc12,outcome,HaCat [1],inactive
same,max response,KB-3-1,3.79%
same,outcome,HACAT [2],inactive
COc1ccccc1N1CCN(CC[C@@](C)(C(=O)C2CCCCC2)c2ccccc2)CC1,max response,HaCat [1],-16.7%
same,max response,NIH3T3,-6.96%
O=C(Nc1cc(C(F)(F)F)cc(C(F)(F)F)c1)c1cnc(Cl)nc1C(F)(F)F,outcome,HaCat [1],inactive
same,max response,NIH3T3,-1.85%
same,outcome,HACAT [2],inactive
Cc1cc(-c2cc(OC(=O)c3ccccc3)ccc2Cl)cc2nnc(Nc3ccc(OCCN4CCCC4)cc3)nc12,max response,HaCat [1],3.59%
same,max response,NIH3T3,-28.4%
C[C@@H](c1ccc2nccn2c1)n1nnc2ncc(-c3cnn(C)c3)nc21,max response,HaCat [1],-13%
same,max response,NIH3T3,-14.7%

# Reference: PubChem BioAssay (NCATS)
